Records with an inconclusive call do not appear. The source made the active and inactive calls. Calls come from the whole dose curve; as a rule, active = well fitted cell-killing curve with a large enough effect; inconclusive = small, poorly fitted or top-dose-only effect; inactive = no such curve, though single readings can be large or run the other way.
Experiment: qHTS of pediatric cancer cell lines to identify multiple opportunities for drug repurposing: Primary screen for SJ-GBM2 cells (AID 1347091)
Conditions: SJ-GBM2 viability, CellTiter-Glo luminescence, 48 h; series mostly up to 46 µM; activity change, negative = cytotoxic: at the top concentration
From the text: Drug repurposing or repositioning has been offered as a strategy for drug development in oncology programs. This approach has special potential for childhood cancers and other rare or orphan diseases, where the expected return on new drug development has been a disincentive to pharmaceuticals.
In this project we exploit the poly-pharmacology of drugs to discover new indications via phenotypic screening of a panel of 19 well-characterized cell lines derived from solid tumors seen in children and adolescents. The goal is to identify approved drugs with previously unrecognized anticancer properties that has the potential to reveal new mechanisms and biological processes involved in carcinogenesis or drug resistance. We employed a titration-based paradigm (quantitative high-throughput screening or qHTS), where all compounds were tested at multiple concentrations for their effect on cell viability. Concentration-response curves (CRCs) were derived directly from the primary screen, and both potency and efficacy values were used to identify compounds with robust bioactivity profiles. We screened the NIH Chemical Genomics Center (NCGC) Pharmaceutical Collection (NPC) and Mechanism Interrogation Plate (MIPE) small molecule collections of approved and investigational compounds against these cell lines; and measured metabolically active cells after 48 hours of compound treatment as a proxy for cell viability.
Assay Submitter: Nathalia J. Martinez, National Center for Advancing Translational Sciences, National Institutes of Health, Rockville, MD, USA; email: natalia.martinez@nih.gov
[1] Shen, M et al. Quantitative high-throughput phenotypic screening of pediatric cancer cell lines identifies multiple opportunities for drug repurposing. Oncotarget 2017 Dec 19;9(4):4758-4772. PMID 29435139.
The cells were obtained from University of North Carolina (UNC), Pediatric Preclinical Testing Program (PPT), and Coriell Institute (CI).
qHTS cell viability assay:
Cells were assayed in growth media at a density of 500-1,000 cells/well. Five microliters of cells were dispensed into 1,536-well, white, solid-bottom, TC-treated plates (Greiner Bio One) using a multidrop dispenser and incubated at 37 degrees C, 5% CO2, under a humidified atmosphere for 5 hours. Twenty-three nanoliters of compounds and controls (neutral control DMSO or positive control bortezomib at final concentration of 2.3 µM) were subsequently transferred by Kalypsys pintool. For primary screens, the MIPE collection was tested at 11-point dilutions (final concentrations range from 0.78 nM to 46 µM) and the NPC collection at 8-point dilutions (final concentrations range from 0.59 nM to 46 µM). Compounds tested in follow-up screens were assayed at 11-point dilutions. Cells were incubated for 48 hours, followed by addition of 3 uL of CellTiter-Glo (Promega). After a 15 min incubation at room temperature, samples were analyzed for luminescence intensity using a ViewLux High-throughput CCD imager equipped with clear filters.
Potency is the fitted concentration of half-maximal effect.

Compound	activity change, negative = cytotoxic	Potency
Cn1c(=O)c2c(ncn2CC2OCCO2)n(C)c1=O	24.2% (inactive)	–
OCC(CO)N[C@H]1C[C@](O)(CO)[C@@H](O)[C@H](O)[C@H]1O	2.67% (inactive)	–
C#CCN(C)Cc1ccccc1	32% (inactive)	–
COc1ccc2[nH]c(S(=O)Cc3ncc(C)c(OC)c3C)nc2n1 (stereo not given)	17.3% (inactive)	–
NC(N)=NCCC[C@H](N)C(=O)O	11.2% [at 4.84 µM] (inactive)	–
Nc1ccc(S(=O)(=O)NC(=O)c2ccccc2)cc1	-3.15% (inactive)	–
CCCCN1CCCC[C@H]1C(=O)Nc1c(C)cccc1C	-1.76% (inactive)	–
O=C(O)c1ccccc1O	20.3% (inactive)	–
NC(=O)N/N=C/c1ccc([N+](=O)[O-])o1	–	inactive
NCC(=O)CCC(=O)O	21.3% (inactive)	–
CCCCCCCCCCCCCCCCCCOCC(O)CO (stereo not given)	21.9% (inactive)	–
CC(C)(C(=O)O)c1ccc(C(O)CCCN2CCC(C(O)(c3ccccc3)c3ccccc3)CC2)cc1 (stereo not given)	13.2% (inactive)	–
O=S(=O)(O)c1cc(I)c(O)c2ncccc12	21.3% (inactive)	–
COc1cc(C)c(Cc2cnc(N)nc2N)cc1OC	0.809% (inactive)	–
CCCCN(CCCC)CCCOC(=O)c1ccc(N)cc1	-7.31% (inactive)	–
NC(=O)NC(=O)Cc1ccccc1	1.08% (inactive)	–
O=c1cc[nH]c(=O)[nH]1	24.3% (inactive)	–
NC1CCN(c2cccc(Cl)n2)CC1	17.2% (inactive)	–
CCCCC(CC)COC(=O)c1ccccc1O (stereo not given)	16.2% (inactive)	–
Nc1ccc(S(=O)(=O)Nc2ccccc2)cc1	20.7% (inactive)	–

Compound	activity change, negative = cytotoxic	Potency
CC(=O)CCC(=O)O	23.1% (inactive)	–
CC(=O)Oc1c(C)c(C)c2c(c1C)CC[C@@](C)(CCC[C@H](C)CCC[C@H](C)CCCC(C)C)O2	24.4% (inactive)	–
Cc1cc2nc3c(=O)[nH]c(=O)nc-3n(C[C@H](O)[C@H](O)[C@H](O)CO)c2cc1C	16.5% [at 16.1 µM] (inactive)	–
[Cl][In]([Cl])[Cl]	35.6% [at 92.7 µM] (inactive)	–
COc1ccc(S(=O)(=O)Nc2nnc(CC(C)C)s2)cc1	61.4% (inactive)	–
OCCN1CCN(CCCN2c3ccccc3Sc3ccc(Cl)cc32)CC1	–	21.1 µM (active)
CC(=O)NC(Cc1ccccc1)C(=O)O (stereo not given)	0.623% (inactive)	–
Nc1ccc(S(=O)(=O)Nc2nccs2)cc1	14.4% (inactive)	–
CCOC(CN1CCN(CC(C)C(=O)c2ccccc2)CC1)c1ccccc1 (stereo not given)	5.64% [at 16.1 µM] (inactive)	–
C[C@@H](O)[C@H](N)C(=O)O	13.9% [at 16.1 µM] (inactive)	–
O=C(O)COc1nn(Cc2ccccc2)c2ccccc12	16.8% (inactive)	–
CC1(C)OC(=O)NC1=O	31.6% (inactive)	–
NCCNCCNCCNCCN	0.237% [at 9.22 µM] (inactive)	–
CCN(CC)C(=O)Nc1ccc(OCC(O)CNC(C)(C)C)c(C(C)=O)c1 (stereo not given)	11.1% (inactive)	–
CC(=O)Nc1ccc(/C=N/NC(N)=S)cc1	11.8% (inactive)	–
CC(O)COc1ccccc1 (stereo not given)	24% (inactive)	–
CC(COc1ccccc1)NC(C)C(O)c1ccc(O)cc1 (stereo not given)	7.11% (inactive)	–
CC[C@@]1(c2ccccc2)NC(=O)N(C)C1=O	20.4% (inactive)	–
CCCc1c(OCCCCc2nn[nH]n2)ccc(C(C)=O)c1O	1.05% (inactive)	–
N[C@@H](CSSC[C@H](N)C(=O)O)C(=O)O	12.9% [at 0.597 µM] (inactive)	–

Reference: PubChem BioAssay (NCATS)
